Data as given in PubChem BioAssay AID1159580 (chemical genetic matrix, 2015).
The whole screen tested about 5,500 compounds, of which about 2,000 (36%) were called active. Not shown: some 18% with an inconclusive outcome. Rule as the data show it: active = normalized growth mostly below about 0.91 (no sharp cut-off); inconclusive = no clear call, values can overlap the other calls; inactive = mostly above about 0.92. Some of the results follow.

Assay: chemical genetic growth profiling, strain panel (AID 1159580);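 also: tested at 20 µM; growth read once vehicle control cultures reached saturation at 30 °C; 1 = growth at the plate median or of vehicle wells; lower values mean less growth of the strain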
Conditions: growth OD

Measured: normalized growth

CNC(=O)N(C)c1nnc(C(C)(C)C)s1
inactive: S. cerevisiae deletion strains, locus YJR075W, strain HOC1, stronger effect = lower value 1.02 | S. cerevisiae deletion strains, locus YKL009W, strain mrt4, stronger effect = lower value 1.04 | S. cerevisiae deletion strains, locus YKL068W, stronger effect = lower value 1.01 | S. cerevisiae deletion strains, locus YKL085W, strain MDH1 (second series), stronger effect = lower value 1.02 | S. cerevisiae deletion strains, locus YKL085W, strain MDH1, stronger effect = lower value 1.02 | S. cerevisiae deletion strains, locus YKL160W, strain elf1, stronger effect = lower value 0.992 | S. cerevisiae deletion strains, locus YKL190W, strain CNB1, stronger effect = lower value 1.01 | S. cerevisiae deletion strains, locus YKR001C, strain vps1, stronger effect = lower value 1.04 | S. cerevisiae deletion strains, locus YKR026C, strain gcn3, stronger effect = lower value 0.991 | S. cerevisiae deletion strains, locus YKR091W, strain srl3, stronger effect = lower value 0.974 | S. cerevisiae deletion strains, locus YLL001W, strain dnm1, stronger effect = lower value 0.988 | S. cerevisiae deletion strains, locus YLL026W, stronger effect = lower value 0.992 | S. cerevisiae deletion strains, locus YLL041C, strain sdh2, stronger effect = lower value 0.98 | S. cerevisiae deletion strains, locus YLR027C, strain aat2, stronger effect = lower value 0.973 | S. cerevisiae deletion strains, locus YLR039C, strain RIC1, stronger effect = lower value 1.07 | S. cerevisiae deletion strains, locus YLR058C, strain SHM2, stronger effect = lower value 1.01 | S. cerevisiae deletion strains, locus YLR102C, strain apc9, stronger effect = lower value 1.03 | S. cerevisiae deletion strains, locus YLR221C, strain rsa3, stronger effect = lower value 1.01 | S. cerevisiae deletion strains, locus YLR258W, strain gsy2, stronger effect = lower value 0.975 | S. cerevisiae deletion strains, locus YLR262C, strain YPT6 (second series), stronger effect = lower value 1.03 | S. cerevisiae deletion strains, locus YLR262C, strain YPT6, stronger effect = lower value 1.09 | S. cerevisiae deletion strains, locus YLR268W, strain sec22, stronger effect = lower value 1.02 | S. cerevisiae deletion strains, locus YLR320W, strain mms22, stronger effect = lower value 1.03 | S. cerevisiae deletion strains, locus YLR330W, strain CHS5, stronger effect = lower value 1.02 | S. cerevisiae deletion strains, locus YLR342W, strain FKS1 (second series), stronger effect = lower value 1.07 | S. cerevisiae deletion strains, locus YLR342W, strain FKS1, stronger effect = lower value 0.998 | S. cerevisiae deletion strains, locus YLR357W, strain rsc2, stronger effect = lower value 0.972 | S. cerevisiae deletion strains, locus YLR370C, strain arc18, stronger effect = lower value 0.983 | S. cerevisiae deletion strains, locus YLR371W, strain rom2, stronger effect = lower value 1.02 | S. cerevisiae deletion strains, locus YLR384C, strain iki3, stronger effect = lower value 1.01 | S. cerevisiae deletion strains, locus YLR418C, strain cdc73, stronger effect = lower value 1.09 | S. cerevisiae deletion strains, locus YML016C, strain PPZ1, stronger effect = lower value 1.01 | S. cerevisiae deletion strains, locus YML032C, strain rad52, stronger effect = lower value 1.01 | S. cerevisiae deletion strains, locus YML120C, strain ndi1, stronger effect = lower value 1.01 | S. cerevisiae deletion strains, locus YML124C, strain tub3, stronger effect = lower value 1.01 | S. cerevisiae deletion strains, locus YMR058W, strain fet3, stronger effect = lower value 0.977 | S. cerevisiae deletion strains, locus YMR078C, strain ctf18, stronger effect = lower value 1.02 | S. cerevisiae deletion strains, locus YMR125W, strain sto1, stronger effect = lower value 0.942 | S. cerevisiae deletion strains, locus YMR129W, stronger effect = lower value 0.998 | S. cerevisiae deletion strains, locus YMR205C, strain PFK2, stronger effect = lower value 0.969 | S. cerevisiae deletion strains, locus YMR223W, strain ubp8, stronger effect = lower value 1.02 | S. cerevisiae deletion strains, locus YMR231W, strain pep5, stronger effect = lower value 1.01 | S. cerevisiae deletion strains, locus YMR263W, strain SAP30, stronger effect = lower value 1.02 | S. cerevisiae deletion strains, locus YMR307W, strain GAS1, stronger effect = lower value 1.1 | S. cerevisiae deletion strains, locus YNL067W, strain RPL9B, stronger effect = lower value 1.02 | S. cerevisiae deletion strains, locus YNL071W, strain lat1, stronger effect = lower value 0.993 | S. cerevisiae deletion strains, locus YNL128W, strain TEP1, stronger effect = lower value 1.01 | S. cerevisiae deletion strains, locus YNL153C, strain GIM3, stronger effect = lower value 1.01 | S. cerevisiae deletion strains, locus YNL209W, strain ssb2, stronger effect = lower value 1.01 | S. cerevisiae deletion strains, locus YNL233W, strain BNI4, stronger effect = lower value 1.01 | S. cerevisiae deletion strains, locus YNL248C, strain rpa49, stronger effect = lower value 0.995 | S. cerevisiae deletion strains, locus YNL250W, strain rad50, stronger effect = lower value 1.02 | S. cerevisiae deletion strains, locus YNL271C, strain bni1, stronger effect = lower value 1.03 | S. cerevisiae deletion strains, locus YNL298W, strain CLA4, stronger effect = lower value 1.03 | S. cerevisiae deletion strains, locus YNL307C, strain MCK1, stronger effect = lower value 1.02 | S. cerevisiae deletion strains, locus YNL322C, strain KRE1 (second series), stronger effect = lower value 0.986 | S. cerevisiae deletion strains, locus YNL322C, strain KRE1, stronger effect = lower value 1.01 | S. cerevisiae deletion strains, locus YNR049C, strain mso1, stronger effect = lower value 0.974 | S. cerevisiae deletion strains, locus YNR052C, strain pop2, stronger effect = lower value 1.03 | S. cerevisiae deletion strains, locus YOL006C, strain TOP1, stronger effect = lower value 1.06 | S. cerevisiae deletion strains, locus YOL012C, strain htz1 1.29 | S. cerevisiae deletion strains, locus YOL147C, strain pex11, stronger effect = lower value 1.01 | S. cerevisiae deletion strains, locus YOR001W, strain rrp6, stronger effect = lower value 1.01 | S. cerevisiae deletion strains, locus YOR061W, strain CKA2, stronger effect = lower value 1.01 | S. cerevisiae deletion strains, locus YOR069W, strain VPS5, stronger effect = lower value 1 | S. cerevisiae deletion strains, locus YOR070C, strain gyp1, stronger effect = lower value 1 | S. cerevisiae deletion strains, locus YOR080W, strain dia2, stronger effect = lower value 0.998 | S. cerevisiae deletion strains, locus YOR083W, strain WHI5, stronger effect = lower value 0.991 | S. cerevisiae deletion strains, locus YOR106W, strain vam3, stronger effect = lower value 0.961 | S. cerevisiae deletion strains, locus YOR136W, strain idh2, stronger effect = lower value 1.01 | S. cerevisiae deletion strains, locus YOR144C, strain elg1, stronger effect = lower value 1.01 | S. cerevisiae deletion strains, locus YOR184W, strain ser1, stronger effect = lower value 1.04 | S. cerevisiae deletion strains, locus YOR265W, strain rbl2, stronger effect = lower value 0.994 | S. cerevisiae deletion strains, locus YOR270C, strain vph1, stronger effect = lower value 1.01 | S. cerevisiae deletion strains, locus YOR290C, strain snf2, stronger effect = lower value 0.959 | S. cerevisiae deletion strains, locus YOR316C, strain cot1, stronger effect = lower value 1.02 | S. cerevisiae deletion strains, locus YPL051W, strain arl3, stronger effect = lower value 1.01 | S. cerevisiae deletion strains, locus YPL055C, strain LGE1, stronger effect = lower value 1.03 | S. cerevisiae deletion strains, locus YPL078C, strain atp4, stronger effect = lower value 0.961 | S. cerevisiae deletion strains, locus YPL106C, strain sse1, stronger effect = lower value 1.02 | S. cerevisiae deletion strains, locus YPL240C, strain hsp82, stronger effect = lower value 0.994 | S. cerevisiae deletion strains, locus YPL241C, strain CIN2, stronger effect = lower value 1.02 | S. cerevisiae deletion strains, locus YPR119W, strain clb2, stronger effect = lower value 1.01 | S. cerevisiae deletion strains, locus YPR141C, strain kar3, stronger effect = lower value 1.02 | S. cerevisiae deletion strains, locus YPR163C, strain tif3, stronger effect = lower value 1.01 | S. cerevisiae deletion strains, locus YPR167C, strain met16, stronger effect = lower value 1.03 | S. cerevisiae deletion strains, strain wtn01, stronger effect = lower value 1.03 | S. cerevisiae strains, strain wild type, stronger effect = lower value 1.01
